Compound activity as filed in PubChem BioAssay.
Apoferritin bind: candidate novel general anesthetic via apoferritin binding; P02791; apoferritin/1-aminoanthracene competitive binding, fluorescence; Potency, µM (highest dose often 77.5 µM), most hits filed as inhibitors; actives 0.074% (n = 350,000); AID 485281; further: nearly all actives have a fitted effect of over 20% in size
Target sequence (P02791 2-175 limits assumed): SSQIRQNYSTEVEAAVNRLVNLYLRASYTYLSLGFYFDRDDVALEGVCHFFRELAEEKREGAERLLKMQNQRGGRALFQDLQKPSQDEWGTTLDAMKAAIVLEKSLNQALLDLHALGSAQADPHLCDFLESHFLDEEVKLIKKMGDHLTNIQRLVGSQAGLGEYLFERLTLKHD
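Steps: apoferritin (10 uM) was premixed with half-saturated 1-AMA in PBS, compounds were pin-transferred, plates stood 10 min at room temperature, fluorescence was read at 380/535 nm, and curves were fitted with a Hill equation.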
ERG Ets-DNA blk: ERG Ets/DNA interaction inhibition | actives 0.028% (n = 370,000) | P11308 | fluorescence polarization, His-ERG Ets domain / labelled DNA | Potency, µM (series often up to 76.9 µM), hits mostly inhibitors | AID 624246; active means well fitted inhibition curve with a large enough effect in the polarisation, with a control signal flat; inconclusive means small, poorly fitted or top-dose-only effect, or effect the other way, or a change in a side signal; inactive means no such curve, though single readings can be large or run the other way; the % refers to the polarisation;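 further: polarization taken with two DNA probes labelled with fluorescein and Texas red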
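His-tagged ERG Ets domain (1 uM in the protein solution; 300mM KCl, 50mM Tris-HCl, 1mM EDTA, 1mM DTT, pH 7.5) received compound, then a probe mix of 5 nM fluorescein-DNA and 100nM Texas-615-DNA. Fluorescence polarization was read for both dyes.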
RGS12 GoLoco inh-1: inhibitors of human Gai1-RGS12 GoLoco interaction (red fluorophore). P63096. actives 0.44% (n = 230,000). Gai1:RGS12 GoLoco peptide FP, rhodamine, 10 min. AID 880. Potency, µM (series often up to 61.6 µM), most hits filed as inhibitors; active means well fitted inhibition curve with a large enough effect, not every such curve was filed as active; inactive means no such curve, though single readings can be large or run the other way; further: nearly all actives have a fitted effect of over 30% in size
Target sequence (P63096 whole entry, looked up): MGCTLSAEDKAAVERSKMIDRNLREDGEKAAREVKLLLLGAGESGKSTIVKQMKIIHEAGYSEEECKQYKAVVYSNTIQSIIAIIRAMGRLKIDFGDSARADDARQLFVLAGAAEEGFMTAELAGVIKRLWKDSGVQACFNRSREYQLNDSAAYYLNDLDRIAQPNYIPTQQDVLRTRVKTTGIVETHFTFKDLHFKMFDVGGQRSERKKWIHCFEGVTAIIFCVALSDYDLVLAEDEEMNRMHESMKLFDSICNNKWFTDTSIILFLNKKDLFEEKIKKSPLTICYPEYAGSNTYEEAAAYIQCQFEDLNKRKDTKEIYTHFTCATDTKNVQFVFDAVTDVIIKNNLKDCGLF
BRCA1 expr up: BRCA1 expression activation. MCF7-BRCA1-FFLuc reporter, luminescence, 48 h; response scale: scaled: vehicle 0%, 10 µM genistein 100%. actives 1.1% (n = 380,000). Potency, µM (top dose mostly 46.1 µM), hits mostly activators; further: nearly all actives have a fitted effect of over 80% in size
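MCF7-BRCA1-FFLuc cells, 2000/well in phenol-red-free MEM, attached 2 h then treated 48 h at 37 C. Luciferase luminescence read 15 min after reagent; normalized to genistein maximum activation (10microM) and DMSO, concentration-response fitted.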
RGS12 GoLoco inh-2: confirmation of human RGS12 GoLoco motif inhibitors; Potency, µM (doses to about 57.1 µM), actives largely listed as inhibitors; shares compounds with RGS12 GoLoco inh-1; Gai1/rhodamine-RGS12 GoLoco peptide fluorescence polarization; actives 50% (n = 110); AID 2390
Each line names hits and unclear results; the compound was inactive in the other large screens (follow-up assays come after a bar, where shown); ! = repeats disagree. An excerpt weighted towards active compounds, which were near 1.2% of everything screened. Unless noted, the call rests on the fitted dose curve; in most records, active means well fitted curve in the direction sought with a large enough effect; inconclusive means small, poorly fitted or top-dose-only effect, or another doubt; inactive means no such curve, though single readings can be large; an effect the other way counts as inactive or inconclusive.

Cc1nc2ccccc2c(=O)n1CCc1ccccc1	none (no result: RGS12 GoLoco inh-1)
CCN1CCN(C(c2ccc(C(F)(F)F)cc2)c2ccc3cccnc3c2O)CC1 (stereo not given)	Apoferritin bind inconclusive (no result: RGS12 GoLoco inh-1)
Cc1cc(C)nc(SCC(=O)Nc2ccc(N3CCOCC3)cc2)n1	RGS12 GoLoco inh-1 5.01µM | RGS12 GoLoco inh-2 4.47µM
CCOC(=O)c1ccc(NC(=O)CSc2nccn2C)cc1	none | RGS12 GoLoco inh-2 inactive
Cc1cc(C)n(-c2nc(NC(C)C)nc(NC(C)(C)C)n2)n1	none (no result: Apoferritin bind, ERG Ets-DNA blk, RGS12 GoLoco inh-1)
Cc1ccccc1OCc1nnc(SCC(=O)Nc2ccc3c(c2)oc2ccccc23)n1C	BRCA1 expr up inconclusive | RGS12 GoLoco inh-2 inactive
CC1(OC(=O)c2cnc3ccccc3n2)C(=O)C=C2C=C3CCCN3C=C2C1=O (stereo not given)	none (no result: Apoferritin bind, ERG Ets-DNA blk, BRCA1 expr up)
CCCc1n(CC(O)COCC2CC=CCC2)c2ccccc2[n+]1C (stereo not given)	none | RGS12 GoLoco inh-2 14.1µM
CCCOc1ccccc1C1Oc2nc(SC)nnc2-c2ccccc2N1C(C)=O (stereo not given)	none (no result: RGS12 GoLoco inh-1)
CCCCCCCCCCCCCCCC[n+]1cccc2ccccc21	Apoferritin bind inconclusive, RGS12 GoLoco inh-1 2.24µM | RGS12 GoLoco inh-2 4.47µM
CN(C)CCCN1C(=O)c2cccc3cccc(c23)C1=O	none (no result: RGS12 GoLoco inh-1)
Cc1c(C(=O)N2CCN(C)CC2)oc2c1C(=O)CC(C)(C)C2	none
CCn1c(C(=O)NCc2ccccc2)cc2sc(Cl)cc21	none (no result: RGS12 GoLoco inh-1, BRCA1 expr up)
CC1c2ccccc2CN1CC1=NCCN1 (stereo not given)	RGS12 GoLoco inh-1 25.1µM (no result: ERG Ets-DNA blk, BRCA1 expr up) | RGS12 GoLoco inh-2 inconclusive
COc1cccc(C(=O)N/N=C/c2ccc(Oc3ccc([N+](=O)[O-])cn3)c(OC)c2)c1	none | RGS12 GoLoco inh-2 17.8µM
Nc1ccc2nc3c(=O)n(CCc4ccccc4)c(=O)[nH]c3nc2c1	ERG Ets-DNA blk inconclusive, RGS12 GoLoco inh-1 17.8µM | RGS12 GoLoco inh-2 12.6µM
Cc1cc2ccccc2c[n+]1C	none (no result: Apoferritin bind, ERG Ets-DNA blk, RGS12 GoLoco inh-1)
Cc1cc2c(cc1C)[n+](C)cn2CC(O)COCc1ccccc1 (stereo not given)	RGS12 GoLoco inh-1 11.2µM | RGS12 GoLoco inh-2 22.4µM
O=C(O)c1cc(NCc2cc(O)ccc2O)ccc1O	RGS12 GoLoco inh-1 6.31µM (no result: ERG Ets-DNA blk) | RGS12 GoLoco inh-2 2µM
C[N+]1(Cc2ccccc2)CCC(C(=O)OCC2CCCC2)CC1 (stereo not given)	none (no result: ERG Ets-DNA blk, BRCA1 expr up)
C[n+]1cn(CC(O)COCc2ccccc2)c2ccccc21 (stereo not given)	RGS12 GoLoco inh-1 15.8µM | RGS12 GoLoco inh-2 14.1µM
CCCc1nnc(NC(=O)c2cc3ccccc3oc2=O)s1	none
COc1cccc(/C=c2/[nH]c(=O)/c(=C\c3cccc(OC)c3OC)[nH]c2=O)c1OC	none (no result: Apoferritin bind, ERG Ets-DNA blk, RGS12 GoLoco inh-1)
COc1ccc(O[C@H]2C=C[C@@H](c3ccccc3)O[C@@H]2CON=C(C)C)cc1	none (no result: ERG Ets-DNA blk, RGS12 GoLoco inh-1, BRCA1 expr up)
CN=C1S/C(=C\c2ccc(O)c(Br)c2)C(=O)N1C	none (no result: RGS12 GoLoco inh-1)
Cc1cc2nc3c(=O)n(CCc4ccccc4)c(=O)[nH]c3nc2cc1N	RGS12 GoLoco inh-1 7.94µM | RGS12 GoLoco inh-2 inconclusive
CCOC(=O)C1CCCN(C(=O)Cn2sc3nc(C)cc(C)c3c2=O)C1 (stereo not given)	RGS12 GoLoco inh-1 17.8µM | RGS12 GoLoco inh-2 inconclusive
CC1CC=CC2C1C(=O)N(Cc1ccccc1)C2c1ccc(F)c(-c2ccc(N(C)C)cc2)c1 (stereo not given)	none (no result: ERG Ets-DNA blk, RGS12 GoLoco inh-1, BRCA1 expr up)
O=C(O)c1ccc(COc2ccc(/C=N/NC(=O)c3cccs3)cc2)cc1	RGS12 GoLoco inh-1 10µM | RGS12 GoLoco inh-2 inconclusive
Nc1ccc2c(c1)Cc1cc(N)c(Br)cc1-2	BRCA1 expr up inconclusive (no result: Apoferritin bind, RGS12 GoLoco inh-1)
O=S(=O)(NCCNC/C=C/c1ccc(Br)cc1)c1cccc2cnccc12	Apoferritin bind inconclusive (no result: ERG Ets-DNA blk, BRCA1 expr up)
Cn1c(SCC(=O)Nc2ccccc2)nnc1-c1ccc(NC(=O)CCc2ccccc2)cc1	none | RGS12 GoLoco inh-2 inactive
CC(=O)c1cccc(NC(=O)COC(=O)COc2c(Cl)cc(Cl)c3ccc(C)nc23)c1	none
Nn1cc(Br)c(=O)[nH]c1=O	none (no result: ERG Ets-DNA blk, BRCA1 expr up)
CN1C(CC(=O)c2ccccc2)CCCC1CC(O)c1ccccc1 (stereo not given)	RGS12 GoLoco inh-1 22.4µM! | RGS12 GoLoco inh-2 inactive
CCn1c(SCC(=O)N2CCN(c3cccc(Cl)c3)CC2)nc2ccccc2c1=O	none | RGS12 GoLoco inh-2 inactive
O=C(O)CSc1ncnc2sc(-c3ccccc3)cc12	none
C=CCn1c(=O)[nH]c2nc3cc(N=CN(C)C)c(C)cc3nc2c1=O	RGS12 GoLoco inh-1 28.2µM | RGS12 GoLoco inh-2 28.2µM
Nc1ccc2nc3c(=O)n(C4CCCCC4)c(=O)[nH]c3nc2c1	ERG Ets-DNA blk inconclusive, RGS12 GoLoco inh-1 25.1µM, BRCA1 expr up 7.08µM | RGS12 GoLoco inh-2 11.2µM
CCCCCCCCCCCCCCCC[n+]1ccc(C(N)=O)cc1	Apoferritin bind inconclusive, RGS12 GoLoco inh-1 3.16µM | RGS12 GoLoco inh-2 inconclusive
COc1ccc(NC(=O)CSc2nc3ccccc3n2CC(=O)N2CCCC(C)C2)cc1 (stereo not given)	none (no result: RGS12 GoLoco inh-1, BRCA1 expr up)
CN(C)c1ccc(/C=C/c2ccnc3ccc(N)cc23)cc1	none (no result: Apoferritin bind, ERG Ets-DNA blk, RGS12 GoLoco inh-1)
O=C1NCc2c1c1c3ccccc3[nH]c1c1[nH]c3ccccc3c21	none (no result: Apoferritin bind, ERG Ets-DNA blk, RGS12 GoLoco inh-1) | RGS12 GoLoco inh-2 inactive
CNc1cccc(-c2ccccc2C(C)=O)n1	none (no result: Apoferritin bind, ERG Ets-DNA blk, RGS12 GoLoco inh-1)
Cc1[nH]c2ccccc2c1C(=O)CNc1nccs1	none | RGS12 GoLoco inh-2 6.31µM
CCCCn1c(=O)[nH]c2nc3cc(N)ccc3nc2c1=O	ERG Ets-DNA blk inconclusive, RGS12 GoLoco inh-1 12.6µM, BRCA1 expr up inconclusive | RGS12 GoLoco inh-2 8.91µM
CCC(=O)Nc1ccc(-c2nnc(SCC(=O)N3CCCCC3)n2C)cc1	none | RGS12 GoLoco inh-2 inactive
